Data on twelve compounds can be found in PubChem BioAssay (Tox21).

A short description of assay [1]: qHTS assay to identify small molecule antagonists of the androgen receptor (AR) signaling pathway using the MDA cell line in the presence of 0.5 nM R1881 - cell viability counter screen (AID 1259242). Further: nearly all actives have a fitted effect of over 45% in size. The procedure, abridged: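 Cytotoxicity toward MDA-kb2 cells is measured by CellTiter-Fluor live-cell protease fluorescence after 16 hr compound exposure at 37C in the presence of 0.5 nM R1881 stimulator.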
(Quantitative high-throughput screening tests each substance at several concentrations.)

Assay [2] has as its target Estrogen receptor (Homo sapiens) (UniProt P03372). Put plainly: qHTS assay to identify small molecule antagonists of the estrogen receptor alpha (ER-alpha) signaling pathway using the BG1 cell line in the presence of 0.1 nM 17-beta-estradiol (AID 1259244). Further: nearly all actives have a fitted effect of over 50% in size. The procedure, abridged: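 After 5 days in hormone-depleted medium (charcoal-stripped serum, no phenol red), VM7Luc4E2 cells were seeded, incubated 24 h, then co-treated with compound and 0.1 nM (final) estradiol for 22 h before luminescence detection.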

The nature of assay [3]: qHTS assay to identify small molecule HDAC inhibitors (AID 1259364). Further: top concentration of the series differs between compounds; nearly all actives have a fitted effect of over 45% in size. The procedure, abridged: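 Homogeneous cell-based luminescent assay of endogenous class I/II HDAC activity; HCT-116 cells, 2 h compound exposure, 30 min HDAC-Glo development at RT.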
Assay [4] can be described thus: qHTS assay to identify small molecule HDAC inhibitors - cell viability counter screen (AID 1259365). Further: series mostly up to about 92 µM; nearly all actives have a fitted effect of over 50% in size. The method, boiled down: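 HCT-116 wild-type, overnight attachment; 2hr drug exposure, 37C; CellTiter-Glo luminescent ATP readout after 30min RT.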
Assay [5] is described as follows: qHTS assay to identify small molecule agonists of the sonic hedgehog signaling (Shh) pathway - cell viability counter screen (AID 1259366). Further: nearly all actives have a fitted effect of over 50% in size. Further: potency means the concentration at half of the fitted maximal effect. The procedure, abridged:
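Compounds in DMSO were pin-transferred onto 3T3 Gli1-Luc cells that had settled 4hr; plates then stood 24hr at 37C and 5% CO2. One hour before the end, CellTiter-Fluor was added and fluorescence recorded.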

Assay [6] can be described thus: qHTS assay to identify small molecule antagonists of the sonic hedgehog signaling (Shh) pathway - cell viability counter screen (AID 1259367). Further: nearly all actives have a fitted effect of over 55% in size. Further: potency means the concentration at half of the fitted maximal effect. The procedure, abridged:
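Seed 3T3 Gli1-Luc cells at 2,000 per well; incubate 4 hr; add compound in DMSO, then conditioned medium; incubate at 37C with 5% CO2; add CellTiter-Fluor after 23 hr; read fluorescence 1 hr later.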

Assay [7] can be described thus: qHTS assay to identify small molecule agonists of the sonic hedgehog signaling (Shh) pathway (AID 1259368; calls by dose curve;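 further: NIH/3T3-derived 3T3Gli1-Luc cells carrying a stable Gli1-driven firefly luciferase reporter; series mostly up to about 92 µM; nearly all actives have a fitted effect of over 15% in size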). The procedure, abridged:
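Steps: seed 3T3 Gli1-Luc cells, incubate 4 hr at 37 C, pin-transfer compounds in DMSO alongside a positive control, incubate 24 hr, add luciferase detection reagent, wait 30 min at room temperature, read luminescence.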

The target in assay [8] is Estrogen receptor beta (Homo sapiens) (UniProt Q92731). Put plainly: qHTS assay to identify small molecule agonists of the estrogen receptor beta (ER-beta) signaling pathway (AID 1259377; active means well fitted activation curve with a large enough effect in the signal ratio in the repeat runs, not every such curve was filed as active; the % refers to the signal ratio). The procedure, abridged: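 qHTS in ER-beta-UAS-bla HEK293T cells: 6 hr settling, then 16 hr compound at 37C, then LiveBLAzer substrate 2 h at RT before fluorescence reading.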
Sequence of Estrogen receptor beta (Homo sapiens) (Q92731 whole entry, looked up): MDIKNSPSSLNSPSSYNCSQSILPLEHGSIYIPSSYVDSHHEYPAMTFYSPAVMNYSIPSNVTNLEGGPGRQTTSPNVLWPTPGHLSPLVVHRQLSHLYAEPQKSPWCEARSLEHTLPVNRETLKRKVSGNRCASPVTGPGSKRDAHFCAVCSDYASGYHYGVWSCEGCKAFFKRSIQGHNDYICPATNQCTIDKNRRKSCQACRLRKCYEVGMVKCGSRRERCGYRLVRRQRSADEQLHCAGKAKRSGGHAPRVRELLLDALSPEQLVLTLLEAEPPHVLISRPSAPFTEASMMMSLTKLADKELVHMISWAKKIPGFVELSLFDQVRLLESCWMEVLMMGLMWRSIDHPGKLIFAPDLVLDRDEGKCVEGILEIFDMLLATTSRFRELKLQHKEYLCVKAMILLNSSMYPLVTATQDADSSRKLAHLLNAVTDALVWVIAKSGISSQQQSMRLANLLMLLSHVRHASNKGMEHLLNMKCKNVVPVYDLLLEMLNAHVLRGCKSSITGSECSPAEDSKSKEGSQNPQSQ
A short description of assay [9]: qHTS assay to identify small molecule agonists of the androgen receptor (AR) signaling pathway in the presence of an antagonist - cell viability counter screen (AID 1259379).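 Further: MDA-kb2 human breast cancer cells carrying an MMTV luciferase reporter; series mostly up to about 92 µM; nearly all actives have a fitted effect of over 25% in size.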 The procedure, abridged:
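Fluorescence from CellTiter-Fluor, added after 15 hr and read 1 hr later, gave cell viability. Cells were MDA-kb2 exposed to compounds (15 concentrations) in the presence of 3.0uM nilutamide at 37C, 0% CO2.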

Assay [10] deals with Estrogen receptor (Homo sapiens) (UniProt P03372). As to the kind of experiment: qHTS assay to identify small molecule agonists of the estrogen receptor alpha (ER-alpha) signaling pathway in the presence of an antagonist (AID 1259383; calls by dose curve; further: top concentration of the series differs between compounds; nearly all actives have a fitted effect of over 15% in size). The method, boiled down: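 Cells are hormone-deprived for 5 days (charcoal-stripped FBS, no phenol red), plated for 24hr, spiked with 10.0nM ICI-182,780, then dosed at 15 concentrations. After 22hr at 37C, ONE-Glo luminescence reports ERE-luciferase activity.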
Sequence of Estrogen receptor (Homo sapiens) (P03372 whole entry, looked up): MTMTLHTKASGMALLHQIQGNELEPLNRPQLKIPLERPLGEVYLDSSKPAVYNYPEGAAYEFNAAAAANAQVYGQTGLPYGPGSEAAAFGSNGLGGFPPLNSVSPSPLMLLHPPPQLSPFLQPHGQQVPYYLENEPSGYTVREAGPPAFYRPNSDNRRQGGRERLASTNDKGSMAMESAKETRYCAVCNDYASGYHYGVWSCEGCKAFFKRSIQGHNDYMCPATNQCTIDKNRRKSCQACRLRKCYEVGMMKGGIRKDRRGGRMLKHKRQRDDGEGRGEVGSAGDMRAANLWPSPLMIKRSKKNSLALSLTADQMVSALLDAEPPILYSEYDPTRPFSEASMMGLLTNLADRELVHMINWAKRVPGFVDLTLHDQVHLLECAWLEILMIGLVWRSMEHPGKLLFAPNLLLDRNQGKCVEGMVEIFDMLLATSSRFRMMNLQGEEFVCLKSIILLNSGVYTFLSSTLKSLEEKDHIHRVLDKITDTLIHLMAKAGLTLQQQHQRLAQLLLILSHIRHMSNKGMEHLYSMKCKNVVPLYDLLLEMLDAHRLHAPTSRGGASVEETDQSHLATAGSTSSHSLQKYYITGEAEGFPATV

The nature of assay [11]: qHTS assay to identify small molecule agonists or antagonists of the thyroid stimulating hormone receptor (TSHR) signaling pathway - wild type cell line counter screen (AID 1259384; calls by dose curve). The method, boiled down:
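Wild-type Hek293 cells, 800/well, 18 h at 37C, then compound with Ro20-1724 for 30 min RT. cAMP by HTRF (cAMP-d2/anti-cAMP cryptate), 1 h RT, fluorescence read. 15 concentrations, triplicates.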

In assay [12] the target is Thyrotropin receptor (Homo sapiens) (UniProt P16473). As to the kind of experiment: qHTS assay to identify small molecule antagonists of the thyroid stimulating hormone receptor (TSHR) signaling pathway (AID 1259385; calls by dose curve; further: nearly all actives have a fitted effect of over 20% in size). The procedure, abridged:
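TSHR-HEK293 cells (800/well) plated 18 h, then compounds with Ro20-1724 and TSH at 1.5 ng/mL final, 30 min at room temperature. cAMP quantified by HTRF (cAMP-d2/anti-cAMP-cryptate, 1 h); 15 concentrations in triplicate.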

The target of assay [13] is Estrogen receptor beta (Homo sapiens) (UniProt Q92731). Put plainly: qHTS assay to identify small molecule antagonists of the estrogen receptor beta (ER-beta) signaling pathway (AID 1259378; active means well fitted inhibition curve with a large enough effect in the signal ratio in the repeat runs, not every such curve was filed as active; the % refers to the signal ratio). The method, boiled down: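 ER-beta-UAS-bla HEK293T cells in 2% charcoal-stripped FBS medium treated with compound plus 1nM final 17-beta-estradiol for 16 hr at 37C. Beta-lactamase reporter read by FRET substrate fluorescence after 2 hours at room temperature.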

Assay [14] can be described thus: qHTS assay to identify small molecule agonists of the estrogen receptor beta (ER-beta) signaling pathway - cell viability counter screen (AID 1259380). Further: nearly all actives have a fitted effect of over 30% in size. Further: potency means the concentration at half of the fitted maximal effect. The procedure, abridged:
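Same-well viability counter screen. Cells: ER-beta-UAS-bla HEK293T, plated 6 hr before compound, in 2% charcoal-stripped FBS. Compound exposure 16 hr, 37C; viability by CellTiter-Glo luminescence after 30 min at room temperature.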

A short description of assay [15]: qHTS assay to identify small molecule antagonists of the estrogen receptor beta (ER-beta) signaling pathway - cell viability counter screen (AID 1259382). Further: nearly all actives have a fitted effect of over 55% in size. Further: potency means the concentration at half of the fitted maximal effect. The method, boiled down:
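Following a 6 hr plating period, HEK293T cells carrying a UAS-driven beta-lactamase reporter under ER-beta control received compounds and 1nM E2 (final). After 16 hr at 37C and 2 hr substrate loading, CellTiter-Glo luminescence indicated viability.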

A short description of assay [16]: qHTS assay to identify small molecule antagonists of the estrogen receptor alpha (ER-alpha) signaling pathway using the BG1 cell line in the presence of 0.1 nM 17-beta-estradiol - cell viability counter screen (AID 1259241). Further: nearly all actives have a fitted effect of over 40% in size. The method, boiled down: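 Following 5 days in phenol red-free medium with charcoal-stripped serum, VM7Luc4E2 cells received test compounds alongside 0.1 nM 17beta-estradiol (final) at 37C for 22 hr. Live cells were then quantified via protease-substrate fluorescence.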

The nature of assay [17]: qHTS assay to identify small molecule phospholipidosis (PLD) inducers (AID 1259344; active means well fitted curve in the direction sought with a large enough effect; an effect the other way counts as inactive or inconclusive). The method, boiled down: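 Quantitative HTS in HepG2: compound plus LipidTOX Red dye for 24 h, paraformaldehyde fixation with Hoechst 33342, widefield high-content imaging; amiodarone as positive and DMSO as negative control.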
Assay [18] in a line: qHTS assay to identify small molecule antagonists of the sonic hedgehog signaling (Shh) pathway (AID 1259369; calls by dose curve; further: nearly all actives have a fitted effect of over 45% in size; further: potency means the concentration at half of the fitted maximal effect). The method, boiled down:
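Inhibition of Shh signalling is measured as reduced Gli1-response-element firefly luciferase output in an NIH/3T3-derived stable reporter clone stimulated with conditioned medium for 24hr.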

For assay [19], the target named is Androgen receptor (Homo sapiens) (UniProt P10275). Put plainly: qHTS assay to identify small molecule antagonists of the androgen receptor (AR) signaling pathway using the MDA cell line in the presence of 0.5 nM R1881 (AID 1259243). Further: nearly all actives have a fitted effect of over 50% in size. Further: potency means the concentration at half of the fitted maximal effect. The method, boiled down: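 Steps: seed MDA-kb2 cells, incubate 5 hr at 37C; pin-transfer compounds in DMSO; add R1881 to 0.5 nM final; incubate 16 hr; add ONE-Glo, wait 30 min at room temperature; read luminescence.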
Sequence of Androgen receptor (Homo sapiens) (P10275 whole entry, looked up): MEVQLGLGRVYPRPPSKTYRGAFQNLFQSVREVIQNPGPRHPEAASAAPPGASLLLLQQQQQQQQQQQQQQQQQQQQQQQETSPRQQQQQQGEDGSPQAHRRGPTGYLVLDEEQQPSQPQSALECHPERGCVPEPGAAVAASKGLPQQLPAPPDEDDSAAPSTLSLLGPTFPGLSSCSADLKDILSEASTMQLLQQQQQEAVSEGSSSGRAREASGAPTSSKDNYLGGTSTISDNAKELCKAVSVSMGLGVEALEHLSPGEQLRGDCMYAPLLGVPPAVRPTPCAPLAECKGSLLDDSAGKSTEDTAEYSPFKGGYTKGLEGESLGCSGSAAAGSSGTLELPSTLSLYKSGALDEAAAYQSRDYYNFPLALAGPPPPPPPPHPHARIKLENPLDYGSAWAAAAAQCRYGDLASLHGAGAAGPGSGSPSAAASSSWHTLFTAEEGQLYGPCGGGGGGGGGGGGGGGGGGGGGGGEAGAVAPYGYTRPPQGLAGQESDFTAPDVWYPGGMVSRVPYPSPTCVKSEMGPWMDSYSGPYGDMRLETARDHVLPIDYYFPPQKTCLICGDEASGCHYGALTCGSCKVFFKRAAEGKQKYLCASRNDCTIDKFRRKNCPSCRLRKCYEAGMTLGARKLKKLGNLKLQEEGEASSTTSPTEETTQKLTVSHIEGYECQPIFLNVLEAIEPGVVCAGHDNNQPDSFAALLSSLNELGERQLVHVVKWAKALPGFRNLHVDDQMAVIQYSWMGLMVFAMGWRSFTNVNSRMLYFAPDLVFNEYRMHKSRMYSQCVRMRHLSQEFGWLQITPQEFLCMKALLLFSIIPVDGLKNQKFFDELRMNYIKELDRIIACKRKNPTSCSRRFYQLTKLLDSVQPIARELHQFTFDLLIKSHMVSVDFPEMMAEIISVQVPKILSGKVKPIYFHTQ

The target is the same in assay [20]. Put plainly: qHTS assay to identify small molecule agonists of the androgen receptor (AR) signaling pathway in the presence of an antagonist (AID 1259381; calls by dose curve; further: nearly all actives have a fitted effect of over 15% in size). The procedure, abridged:
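Cells are MDA-kb2 (human breast carcinoma, MMTV-luc, AR/GR responsive). Nilutamide is present at 3.0uM final throughout; compounds are added at 15 concentrations and incubated 16hr at 37C before ONE-Glo luminescence detection.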

SMILES strings stand for the structures. A number with no mark means an inactive call. Records with an inconclusive call do not appear. The source made the active and inactive calls. Unless noted, the call rests on the fitted dose curve; in most records, active means well fitted curve in the direction sought with a large enough effect in the repeat runs; inconclusive means weak or mixed curves; inactive means no such curve, though single readings can be large; an effect the other way counts as inactive or inconclusive.

Sequence of Thyrotropin receptor (Homo sapiens) (P16473 whole entry, looked up): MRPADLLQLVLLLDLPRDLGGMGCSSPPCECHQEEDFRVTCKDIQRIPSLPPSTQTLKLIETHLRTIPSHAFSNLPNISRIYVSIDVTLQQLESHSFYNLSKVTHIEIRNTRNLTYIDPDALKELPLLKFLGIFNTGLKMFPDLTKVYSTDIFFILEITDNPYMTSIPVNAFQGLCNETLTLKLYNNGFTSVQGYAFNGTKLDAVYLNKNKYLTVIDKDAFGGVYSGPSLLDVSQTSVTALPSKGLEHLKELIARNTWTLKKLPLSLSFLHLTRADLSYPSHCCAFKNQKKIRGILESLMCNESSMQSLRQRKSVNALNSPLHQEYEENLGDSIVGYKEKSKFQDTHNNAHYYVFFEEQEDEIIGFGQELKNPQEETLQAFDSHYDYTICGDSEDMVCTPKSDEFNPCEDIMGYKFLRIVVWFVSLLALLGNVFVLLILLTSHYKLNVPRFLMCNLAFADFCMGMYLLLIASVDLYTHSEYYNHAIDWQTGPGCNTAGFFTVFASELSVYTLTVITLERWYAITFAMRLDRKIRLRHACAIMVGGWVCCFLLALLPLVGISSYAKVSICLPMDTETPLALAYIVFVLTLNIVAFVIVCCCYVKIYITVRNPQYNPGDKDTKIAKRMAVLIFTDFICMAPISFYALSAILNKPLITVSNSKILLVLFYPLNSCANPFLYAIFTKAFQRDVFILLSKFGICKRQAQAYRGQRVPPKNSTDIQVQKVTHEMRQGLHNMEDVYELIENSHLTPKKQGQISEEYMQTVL

With `CCCCc1nc2cccnc2n1Cc1ccc(-c2ccccc2-c2nnn[nH]2)cc1`, the Potency result in assay [1], in assay [2], in assay [3], in [4], in assay [8] and in [9] was “inactive” throughout. Further, the Potency result in [10], in [11] and in [12] was “inactive” throughout. The Potency in assay [5] was 15.4 µM (active); in [6], 17.2 µM (active). Also, the result in assay [7] was inactive.

`CCC(CC)Nc1ccc(C)c(C)c1`: the Potency result in assay [1], in [2], in [3], in assay [4], in assay [5] and in assay [6] was “inactive” throughout. Further, the Potency result in assay [8], in [13], in assay [14], in assay [15] and in assay [10] was “inactive” each time. Moreover, in assay [7], the call was inactive.

Turning to `CO[C@@H]1[C@H](OC(=O)/C=C/C=C/C=C/C=C/C(=O)O)CC[C@]2(CO2)[C@H]1[C@@]1(C)O[C@@H]1CC=C(C)C`, the Potency entry in [16], in assay [17], in assay [4], in assay [5], in assay [6] and in assay [8] was “inactive” in each case. Moreover, the Potency result in [13], in assay [14], in assay [15], in [10], in assay [11] and in assay [12] was “inactive” each time. Further, the compound was called inactive in assay [7].

Turning to `CC(C)(COC(=O)c1ccccc1)COC(=O)c1ccccc1`, the Potency result in [16], in assay [3], in assay [4], in [5], in assay [6] and in assay [18] was “inactive” throughout. Further, the Potency result in [8], in assay [13], in [9], in assay [14], in assay [15] and in assay [12] was “inactive” throughout. Further, the compound was classed as inactive in assay [7].

For `O=C1CCC(=O)O1`, the Potency result in [16], in assay [3], in assay [4], in assay [5], in assay [6] and in assay [18] was “inactive” each time. The Potency result in [9], in assay [14], in assay [15] and in assay [10] was “inactive” throughout. For the same compound, the compound was classed as inactive in assay [7].

As to `Cc1cccc(C)c1OCC(=O)N[C@@H](Cc1ccccc1)[C@@H](O)C[C@H](Cc1ccccc1)NC(=O)[C@H](C(C)C)N1CCCNC1=O`, the Potency result in assay [1], in assay [17], in assay [3], in [4], in assay [20] and in [10] was “inactive” each time. In addition, in assay [11], the Potency entry is “inactive”. In addition, the Potency in assay [19] was 23.7 µM (active); in [5], 15 µM (active); in assay [6], 23.7 µM (active); in assay [18] it was 29.8 µM (active); in [14], 23.7 µM (active); in assay [15], 23.7 µM (active). Also, the call in [7] was inactive.

With `ClCCOCCOCCCl`, the Potency result in assay [1], in assay [2], in [3], in assay [4], in [5] and in assay [6] was “inactive” each time. Further, the Potency entry in [18], in assay [9], in [14], in [15], in assay [10] and in [11] was “inactive” in each case. Also, the Potency result in assay [12] was “inactive”. Further, the compound was classed as inactive in assay [7].

For the compound `NS(=O)(=O)c1ccc(N2CCCCS2(=O)=O)cc1`, the Potency entry in assay [1], in [19], in [3], in assay [4], in assay [5] and in [6] was “inactive” each time. Also, the Potency entry in assay [18], in assay [9], in assay [14], in assay [20], in [15] and in assay [10] was “inactive” in each case. Also, the call in assay [7] was inactive.

In the case of `CC(C)C[C@H]1C(=O)N2CCC[C@H]2[C@]2(O)O[C@](NC(=O)[C@@H]3C=C4c5cccc6[nH]c(Br)c(c56)C[C@H]4N(C)C3)(C(C)C)C(=O)N12`, the Potency result in assay [16], in [17], in assay [3], in assay [4], in [14] and in [15] was “inactive” throughout. Also, the Potency result in assay [11] and in assay [12] was “inactive” in each case. The call in [7] was inactive. In addition, in assay [18], the Potency is 5.19 µM (active).

For `C[C@H]1C[C@H]2[C@@H]3CCC4=CC(=O)C=C[C@]4(C)[C@@]3(Cl)[C@@H](O)C[C@]2(C)[C@@]1(O)C(=O)CO`, the Potency entry in [1], in assay [2], in assay [17], in [3], in assay [4] and in assay [5] was “inactive” in each case. Moreover, the Potency result in assay [6], in [18], in assay [9], in assay [15], in assay [10] and in assay [11] was “inactive” in each case. Also, the result in assay [7] was inactive.

For `Cc1ncc(CO)c(C=O)c1O`, the Potency result in [2], in assay [17], in [3], in [4], in [5] and in [6] was “inactive” in each case. Also, the Potency result in [18], in assay [8], in assay [13], in assay [14], in [15] and in [10] was “inactive” each time. Besides, the Potency entry in assay [11] and in assay [12] was “inactive” throughout. Besides, the call in assay [7] was inactive.

Consider `COc1cc(C(=O)OCCCN2CCCN(CCCOC(=O)c3cc(OC)c(OC)c(OC)c3)CC2)cc(OC)c1OC`, for which the Potency entry in assay [17], in assay [3], in assay [4], in [8], in assay [13] and in assay [20] was “inactive” each time. For the same compound, the Potency entry in [15], in assay [10] and in assay [11] was “inactive” throughout. In addition, the Potency in [5] is 6.68 µM (active); in assay [6], 10.6 µM (active); in assay [18], 6.68 µM (active); in [14], 23.7 µM (active). For the same compound, the call in assay [7] was inactive.
